Source: PubChem BioAssay
FUS suppressor: qHTS for Suppressors of FUS Proteinopathy: Primary screen using FUS-linked yeast assay; S. cerevisiae FUS-expressing, growth rescue, OD600, 24 h; Potency, µM (titrated, usually from 76.6 µM), hits mostly activators; 390,000 tested, 0.24% active; note: nearly all actives have a fitted effect of over 55% in size
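Compound concentration series was pinned onto galactose-induced FUS-expressing yeast seeded at OD 0.005. Plates sat 24hr at 30C; absorbance at 600 nm gave growth. DMSO served as background control.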
aSyn yeast inh: qHTS of alpha-syn Inhibitors; Yeast expressing alpha-synuclein, growth rescue, BacTiter-Glo, 24 h; Potency, µM (titrated, usually from 46.1 µM), hits mostly activators; 370,000 tested, 0.14% active; AID 652106, 2013; note: nearly all actives have a fitted effect of over 65% in size
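Readout is rescue of growth in alpha-synuclein-expressing yeast, so inhibitors of toxicity appear as activators. Growth after 24 hr at 30 deg C in galactose medium is quantified by luminescence.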
Abeta yeast res: qHTS for compounds that reverse cellular toxicity of Amyloid beta (A-beta) peptide in yeast: Primary Screen | yeast expressing A-beta42, growth rescue, OD600, 48 h; response scale: 0% DMSO, 100% iron-clioquinol control | Potency, µM (series often up to 46.1 µM), hits mostly activators | 410,000 tested, 0.063% active | AID 1347071, 2019; note: nearly all actives have a fitted effect of over 55% in size
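Yeast growth medium received pinned compounds, then yeast cells expressing toxic A-beta were added; plates incubated at 30 C for 48 hr. Growth read as absorbance at 600 nm, normalized to DMSO and equimolar FeCl3 plus clioquinol controls.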
TDP43 rescue: qHTS of TDP-43 Inhibitors | TDP-43 expressing yeast growth rescue, BacTiter-Glo, 24 h | Potency, µM (highest dose often 46.1 µM), actives largely listed as activators | 410,000 tested, 1.8% active; note: nearly all actives have a fitted effect of over 50% in size
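Growth rescue of TDP-43-toxic yeast measured as ATP luminescence (BacTiter-Glo). Cells grown to mid-log in raffinose, induced in galactose at OD600=0.02, exposed to compound 24 hr at 30 deg C.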
A number is an active result; [ ] = remark or other dose. An excerpt weighted towards active compounds, which were near 2.1% of everything screened. Calls come from the whole dose curve; as a rule, active = well fitted curve in the direction sought with a large enough effect; inconclusive = small, poorly fitted or top-dose-only effect, or another doubt; inactive = no such curve, though single readings can be large; an effect the other way counts as inactive or inconclusive.

What do the screens show for `O=C(N/N=C/c1ccccn1)c1sc2ccccc2c1Cl`?
FUS suppressor: inactive; aSyn yeast inh: 3.2µM; Abeta yeast res: inconclusive; TDP43 rescue: inconclusive

Results for O=C(NN1CCOCC1)c1cc(-c2cccs2)nc2ccccc12 ?
FUS suppressor: inactive; aSyn yeast inh: inactive; Abeta yeast res: inactive; TDP43 rescue: inactive

Results for CCC(C(=O)c1ccc2ncccc2c1)c1ccccc1 (stereo not drawn) ?
FUS suppressor: inactive; aSyn yeast inh: inactive; Abeta yeast res: inactive; TDP43 rescue: 14µM

Results for CCOc1cc(N2CCOCC2)c(OCC)cc1NC(=O)COC(=O)CCOc1ccc(C(C)(C)C)cc1 ?
FUS suppressor: inactive; aSyn yeast inh: inactive; Abeta yeast res: inactive; TDP43 rescue: 22µM

What do the screens show for `Clc1cccc(CON/C=N/c2ncnc3sccc23)c1`?
FUS suppressor: inactive; aSyn yeast inh: inactive; Abeta yeast res: inactive; TDP43 rescue: 3.5µM

Results for O=C(Nc1ccccc1)N1CCN(c2nc(-c3ccccc3)ns2)CC1 ?
FUS suppressor: inactive; aSyn yeast inh: inactive; Abeta yeast res: inactive; TDP43 rescue: 11µM

Results for CC1CCC(NC(=O)c2ccc(CS(=O)(=O)c3c(Cl)cccc3Cl)o2)CC1 (stereo not drawn) ?
FUS suppressor: inactive; Abeta yeast res: inactive; TDP43 rescue: 35.5µM

How did O=CC(=O)c1ccc(F)cc1 do in these assays?
aSyn yeast inh: inactive

How did CC(C)C[C@@H]1COc2cc(N3CCCC3)ccc2S(=O)(=O)N1C do in these assays?
FUS suppressor: inactive

What do the screens show for `COc1ccccc1NC(=S)NC(=O)C1CC1`?
aSyn yeast inh: inactive; Abeta yeast res: inactive; TDP43 rescue: inconclusive

How did COc1ccccc1-c1cc(NC=O)c2ncc(-c3cccc(C(F)(F)F)c3)n2c1 do in these assays?
FUS suppressor: inactive; aSyn yeast inh: inactive; Abeta yeast res: inactive; TDP43 rescue: 22.4µM

How did COc1ccc(OCCn2c(=O)sc3ccccc32)cc1 do in these assays?
FUS suppressor: inactive; aSyn yeast inh: 25.1µM; Abeta yeast res: inactive; TDP43 rescue: 15.8µM

What do the screens show for `O=C(NCCc1ccccc1)C1C(=O)Nc2ccccc2C(=O)N1C1CCCCC1` (stereo not drawn)?
FUS suppressor: inactive; aSyn yeast inh: 12.6µM; Abeta yeast res: inactive; TDP43 rescue: inconclusive

Results for Cc1ccc(CSc2ccc3nnc(-c4cccnc4)n3n2)cc1 ?
FUS suppressor: inactive; aSyn yeast inh: inactive; Abeta yeast res: inactive; TDP43 rescue: inactive

Results for O=C1CCCCC1C(Nc1ccc(Br)cc1)c1ccccc1 (stereo not drawn) ?
FUS suppressor: inactive; aSyn yeast inh: inactive; Abeta yeast res: inactive; TDP43 rescue: 12.6µM

How did Fc1ccc(N2CCN(c3ncnc4onc(-c5ccc(Cl)cc5)c34)CC2)cc1 do in these assays?
FUS suppressor: inactive; Abeta yeast res: inactive; TDP43 rescue: 18µM

Results for CCCCOc1ccc(C(=O)NCCc2sc3nc(-c4ccc(OC)cc4)nn3c2C)cc1 ?
FUS suppressor: inactive; Abeta yeast res: inactive; TDP43 rescue: inactive

What do the screens show for `O=C(c1ccc2ccccc2c1)N1CCN(S(=O)(=O)/C=C/c2ccccc2)CC1`?
FUS suppressor: inactive; aSyn yeast inh: inactive; Abeta yeast res: inactive; TDP43 rescue: inconclusive

How did COc1ccc(-c2nc3scc(CCNS(=O)(=O)c4ccc(Oc5ccccc5)cc4)n3n2)cc1OC do in these assays?
FUS suppressor: inactive; Abeta yeast res: inactive; TDP43 rescue: inactive

What do the screens show for `O=C(O/N=C(/c1ccccc1)c1ccncc1)c1cccc(F)c1`?
FUS suppressor: inactive; aSyn yeast inh: inactive; Abeta yeast res: inactive; TDP43 rescue: 14.1µM

What do the screens show for `Cc1cc(OCCSc2nnc(-c3cccs3)n2C)ccc1Cl`?
FUS suppressor: inactive; aSyn yeast inh: inactive; Abeta yeast res: inactive; TDP43 rescue: inconclusive

Results for Clc1cccc(CSc2nnc(-c3ccccn3)n2Cc2ccco2)c1 ?
FUS suppressor: inconclusive; aSyn yeast inh: inactive; Abeta yeast res: inactive; TDP43 rescue: 20µM

Results for COc1ccc(CNC(=O)C2CCN(c3nc4ccc(C)cc4[nH]3)CC2)cc1 ?
FUS suppressor: inactive; Abeta yeast res: inactive; TDP43 rescue: inactive

What do the screens show for `Cc1nc(CS(=O)(=O)c2ccc(Cl)cc2)cc(Sc2ccccc2Cl)n1`?
FUS suppressor: inactive; aSyn yeast inh: inactive; Abeta yeast res: inactive; TDP43 rescue: 35µM

What do the screens show for `COc1ccc(C2C(C(=O)Nc3cc(OC)c(OC)c(OC)c3)CCC(=O)N2c2ccc(OC)cc2)cc1` (stereo not drawn)?
FUS suppressor: inactive

Results for Cc1ccc(CNC(=O)c2cc(-c3ccccc3C)nn2CC2CC(c3cccnc3)=NO2)cc1 (stereo not drawn) ?
FUS suppressor: inactive; aSyn yeast inh: inactive; Abeta yeast res: inactive; TDP43 rescue: inconclusive

Results for c1ccc(-c2nnc(N3CCCC3)nc2-c2ccccc2)cc1 ?
FUS suppressor: inactive; aSyn yeast inh: inactive; Abeta yeast res: inactive; TDP43 rescue: 17.8µM

Results for C=CCn1c(SCC(=O)C(C)(C)C)nnc1-c1cccs1 ?
FUS suppressor: inactive; aSyn yeast inh: inactive; Abeta yeast res: inactive; TDP43 rescue: inactive

How did O=c1cc(-c2ccccc2)n2c(SCc3ccc(Br)cc3)nnc2[nH]1 do in these assays?
FUS suppressor: inactive; Abeta yeast res: inactive; TDP43 rescue: inactive

Results for Cc1ccc(-c2nc(CS(=O)CC(=O)N3CCN(c4ccc(F)cc4)CC3)c(C)o2)cc1 (stereo not drawn) ?
FUS suppressor: inactive; aSyn yeast inh: inactive; Abeta yeast res: inactive; TDP43 rescue: inconclusive

Results for O=C1C=C(c2ccc(Br)c3ccccc23)C[C@@H](c2ccc3c(c2)OCO3)C1 ?
FUS suppressor: inactive; aSyn yeast inh: inactive; Abeta yeast res: inactive; TDP43 rescue: inactive

Results for CNC(=S)N1N=C(c2cccs2)CC1c1ccc(F)cc1 (stereo not drawn) ?
FUS suppressor: inactive; aSyn yeast inh: inactive; Abeta yeast res: inactive; TDP43 rescue: 10µM

What do the screens show for `CC(=O)Nc1ccc(/C=C/c2sc3ccccc3[n+]2CCCCI)cc1`?
aSyn yeast inh: inactive

How did CC(C)(C)c1ccc(-c2nnc(SCC(=O)Nc3ccc4cn[nH]c4c3)n2-c2ccc(Cl)cc2)cc1 do in these assays?
FUS suppressor: inactive

How did Cc1ccc(C)c(S(=O)(=O)N2C(=S)NC(=O)C2C(C)C)c1 (stereo not drawn) do in these assays?
FUS suppressor: inactive; aSyn yeast inh: inactive; Abeta yeast res: inactive; TDP43 rescue: 35.5µM

Results for O=C(Nc1cccnc1Cl)C1CCCN(c2ncnc3c2nc2n3CCCCC2)C1 (stereo not drawn) ?
FUS suppressor: inactive; aSyn yeast inh: inactive; Abeta yeast res: inactive; TDP43 rescue: inactive

Results for CC(=O)OC12CCCN(C1)/C(=C/c1cccnc1)C2 (stereo not drawn) ?
FUS suppressor: inactive

Results for CCCn1ncc2c(Nc3ccc(C)c(C)c3)ncnc21 ?
FUS suppressor: inactive; aSyn yeast inh: inactive; Abeta yeast res: inactive; TDP43 rescue: 11.2µM

Results for COc1ccc(OC)c(CCNC(=O)c2c(C)oc3ncn(CC(C)C)c(=O)c23)c1 ?
FUS suppressor: inconclusive; Abeta yeast res: inactive; TDP43 rescue: 25µM
